Laboratory results as given in the supplement of paper PMC10849652.
Targets with a hit are over-represented here; the source holds about 7,900 in all. About 0.6% of all pairs of compound and target were hits.

Experiments:
Experiment in all cases: log2 fold change, soluble protein after heating vs DMSO (PISA); higher = thermal stabilisation; K562 cells, 10 uM, 30 min; active = over 0.2 and 3.5 SD of the protein, either way, in both replicates (recomputed)
[1] = compound: CC1=C(C=C(C=C1)NC(=O)C2=CC(=CC=C2)C(C)(C)C#N)NC3=CC4=C(C=C3)N=CN(C4=O)C
Procedure, shortened: (§1)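 Quantification of soluble protein used TMTpro 16plex LC-MS/MS, with channel sums equalised. Samples were the supernatant after 21,000xg for 90 min of pooled aliquots from K562 cells (2×10^6 cells/mL) treated with 10 μM compound for 30 min, heated for 3 min over 48°C-58°C, and extracted in PBS with 0.5% NP-40 at 4°C. Values, from duplicates, describe thermal stability against control samples on a log2 fold-change scale.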

[2] = compound: CC1=C(C=C(C=C1)NC(=O)C2=CC(=CC=C2)N(C)C)NC(=O)C3=CC=C(C=C3)O
Procedure, shortened: as §1

[3] = compound: CC1=CC=C(C=C1)SC2=C3C=C(SC3=CN=C2)C(=O)N
Procedure, shortened: as §1

[4] = compound: CC1=NC(=CC=C1)C2=C(N=C(N2)C(C)(C)C)C3=CC4=NC=CN=C4C=C3
Procedure, shortened: as §1

Nexturastat A = compound: CCCCN(Cc1ccc(C(=O)NO)cc1)C(=O)Nc1ccccc1 [Nexturastat A]
Procedure, shortened: as §1

vemurafenib = compound: CCCS(=O)(=O)Nc1ccc(F)c(C(=O)c2c[nH]c3ncc(-c4ccc(Cl)cc4)cc23)c1F [vemurafenib]
Procedure, shortened: as §1

[5] = compound: CCCS(=O)(=O)Nc1ccc(F)c(C(=O)c2c[nH]c3ncc(Cl)cc23)c1F
Procedure, shortened: as §1

[6] = compound: CCCc1cc(C)[nH]c(=O)c1CNC(=O)c1cc(-c2ccnc(N3CCN(C)CC3)c2)cc2c1cnn2C(C)C
Procedure, shortened: as §1

givinostat = compound: CCN(CC)Cc1ccc2cc(COC(=O)Nc3ccc(C(=O)NO)cc3)ccc2c1 [givinostat]
Procedure, shortened: as §1

barasertib = compound: CCN(CCCOc1ccc2c(Nc3cc(CC(=O)Nc4cccc(F)c4)[nH]n3)ncnc2c1)CCOP(=O)(O)O [barasertib]
Procedure, shortened: as §1

Measured: log2 fold change

TJP2 isoform 7 (UniProt Q9UDY2)
inactive: [1] -0.017 | [2] -0.006 | [3] 0.007 | [4] -0.014 | Nexturastat A 0.048 | vemurafenib 0.09 | [5] 0.101 | [6] -0.194 | givinostat 0.071 | barasertib 0.102

SSRP1 (UniProt Q08945)
inactive: [1] -0.072 | [2] -0.049 | [3] 0.018 | [4] 0.091 | Nexturastat A -0.069 | vemurafenib 0.051 | [5] 0.062 | [6] 0.015 | givinostat 0.033 | barasertib 0.059

SLC4A2 (UniProt P04920)
inactive: [1] 0.04 | [2] 0.008 | [3] 0.039 | [4] -0.017 | Nexturastat A 0.046 | vemurafenib 0.002 | [5] 0.035 | [6] -0.043 | givinostat 0.037 | barasertib 0.045

SLC25A42 (UniProt Q86VD7)
inactive: [1] -0.007 | [2] 0.041 | [3] 0.038 | [4] -0.049 | Nexturastat A -0.021 | vemurafenib -0.015 | [5] 0.089 | [6] -0.054 | givinostat -0.006 | barasertib 0.001

TBRG4 (UniProt Q969Z0)
inactive: [1] 0.08 | [2] -0.006 | [3] 0.073 | [4] 0.151 | Nexturastat A -0.072 | vemurafenib 0.05 | [5] 0.185 | [6] -0.059 | givinostat 0.099 | barasertib 0.125

SLIRP (UniProt Q9GZT3)
inactive: [1] 0.175 | [2] 0.008 | [3] -0.035 | [4] 0.039 | Nexturastat A 0.286 | vemurafenib 0.028 | [5] -0.031 | [6] 0.214 | givinostat 0.113 | barasertib 0.019

SLC38A9 (UniProt Q8NBW4)
inactive: [1] 0.075 | [2] 0.007 | [3] -0.05 | [4] 0.023 | Nexturastat A 0.088 | vemurafenib -0.036 | [5] -0.012 | [6] -0.105 | givinostat 0.021 | barasertib -0.006

STAM2 (UniProt O75886)
inactive: [1] -0.08 | [2] -0.032 | [3] 0.034 | [4] 0.069 | Nexturastat A -0.012 | vemurafenib 0.009 | [5] 0.074 | [6] -0.038 | givinostat 0.021 | barasertib 0.028

THYN1 (UniProt Q9P016)
inactive: [1] 0.008 | [2] 0.013 | [3] 0.003 | [4] 0.056 | Nexturastat A -0.022 | vemurafenib -0.004 | [5] -0.004 | [6] 0.003 | givinostat -0.135 | barasertib 0.008

TIMM10 (UniProt P62072)
inactive: [1] 0.031 | [2] -0.078 | [3] 0.018 | [4] 0.045 | Nexturastat A -0.124 | vemurafenib 0.058 | [5] -0.093 | [6] -0.049 | givinostat -0.05 | barasertib 0.022

SLC29A3 (UniProt Q9BZD2)
inactive: [1] 0.005 | [2] -0.023 | [3] 0.089 | [4] 0 | Nexturastat A 0.124 | vemurafenib -0.097 | [5] -0.128 | [6] 0.017 | givinostat 0.005 | barasertib -0.016

SULT1A1 (UniProt P50225)
Chain of UniProt P50225 (P50225 whole entry, looked up): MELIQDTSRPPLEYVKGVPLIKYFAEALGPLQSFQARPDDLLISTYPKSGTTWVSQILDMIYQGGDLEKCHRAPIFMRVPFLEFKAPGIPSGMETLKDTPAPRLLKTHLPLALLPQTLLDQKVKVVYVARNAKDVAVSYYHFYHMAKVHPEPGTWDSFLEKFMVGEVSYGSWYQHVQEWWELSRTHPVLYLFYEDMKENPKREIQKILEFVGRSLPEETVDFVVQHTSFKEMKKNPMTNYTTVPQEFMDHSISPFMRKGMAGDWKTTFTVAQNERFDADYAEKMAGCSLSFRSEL
inactive: [1] 0.015 | [2] 0.162 | [3] -0.022 | [4] 0.025 | Nexturastat A -0.023 | vemurafenib 0.135 | [5] 0.037 | [6] 0.092 | givinostat 0.044 | barasertib 0.068

TM9SF2 (UniProt Q99805)
inactive: [1] 0.056 | [2] -0.009 | [3] -0.005 | [4] -0.001 | Nexturastat A -0.039 | vemurafenib -0.03 | [5] 0.018 | [6] -0.004 | givinostat -0.019 | barasertib 0.035

SLC25A39 (UniProt Q9BZJ4)
Chain of UniProt Q9BZJ4 (Q9BZJ4 whole entry, looked up): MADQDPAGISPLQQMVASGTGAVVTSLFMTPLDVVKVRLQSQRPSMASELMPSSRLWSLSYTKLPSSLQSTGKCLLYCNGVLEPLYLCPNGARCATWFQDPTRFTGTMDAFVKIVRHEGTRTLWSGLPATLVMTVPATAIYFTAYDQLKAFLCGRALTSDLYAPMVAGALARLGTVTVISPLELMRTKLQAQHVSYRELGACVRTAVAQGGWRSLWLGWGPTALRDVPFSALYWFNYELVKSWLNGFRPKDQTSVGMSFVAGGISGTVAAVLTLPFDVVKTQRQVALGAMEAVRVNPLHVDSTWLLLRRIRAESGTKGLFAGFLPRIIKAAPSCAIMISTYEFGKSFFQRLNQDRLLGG
inactive: [1] -0.029 | [2] 0.011 | [3] 0.207 | [4] 0.129 | Nexturastat A -0.037 | vemurafenib -0.019 | [5] -0.048 | [6] -0.133 | givinostat -0.092 | barasertib 0.088

TAF9 (UniProt Q16594)
Chain of UniProt Q16594 (Q16594 whole entry, looked up): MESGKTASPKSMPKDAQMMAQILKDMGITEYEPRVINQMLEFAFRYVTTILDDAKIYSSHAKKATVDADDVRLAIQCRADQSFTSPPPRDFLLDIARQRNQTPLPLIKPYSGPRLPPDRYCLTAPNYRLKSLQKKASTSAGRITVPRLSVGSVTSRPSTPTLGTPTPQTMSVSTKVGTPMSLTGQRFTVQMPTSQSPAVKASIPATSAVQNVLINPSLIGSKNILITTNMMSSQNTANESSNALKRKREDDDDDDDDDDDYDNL
inactive: [1] 0.125 | [2] -0.007 | [3] -0.092 | [4] 0.018 | Nexturastat A 0 | vemurafenib -0.017 | [5] -0.097 | [6] 0.02 | givinostat 0.019 | barasertib -0.019

SURF1 (UniProt Q15526)
inactive: [1] 0.045 | [2] -0.008 | [3] -0.019 | [4] 0.087 | Nexturastat A -0.033 | vemurafenib 0.042 | [5] 0.124 | [6] -0.01 | givinostat -0.01 | barasertib 0.027

SYMPK (UniProt Q92797)
inactive: [1] 0.042 | [2] -0.004 | [3] 0.05 | [4] 0.005 | Nexturastat A -0.103 | vemurafenib 0.119 | [5] 0.212 | [6] 0.051 | givinostat 0.145 | barasertib 0.042

TAX1BP1 (UniProt Q86VP1)
Chain of UniProt Q86VP1 (Q86VP1 whole entry, looked up): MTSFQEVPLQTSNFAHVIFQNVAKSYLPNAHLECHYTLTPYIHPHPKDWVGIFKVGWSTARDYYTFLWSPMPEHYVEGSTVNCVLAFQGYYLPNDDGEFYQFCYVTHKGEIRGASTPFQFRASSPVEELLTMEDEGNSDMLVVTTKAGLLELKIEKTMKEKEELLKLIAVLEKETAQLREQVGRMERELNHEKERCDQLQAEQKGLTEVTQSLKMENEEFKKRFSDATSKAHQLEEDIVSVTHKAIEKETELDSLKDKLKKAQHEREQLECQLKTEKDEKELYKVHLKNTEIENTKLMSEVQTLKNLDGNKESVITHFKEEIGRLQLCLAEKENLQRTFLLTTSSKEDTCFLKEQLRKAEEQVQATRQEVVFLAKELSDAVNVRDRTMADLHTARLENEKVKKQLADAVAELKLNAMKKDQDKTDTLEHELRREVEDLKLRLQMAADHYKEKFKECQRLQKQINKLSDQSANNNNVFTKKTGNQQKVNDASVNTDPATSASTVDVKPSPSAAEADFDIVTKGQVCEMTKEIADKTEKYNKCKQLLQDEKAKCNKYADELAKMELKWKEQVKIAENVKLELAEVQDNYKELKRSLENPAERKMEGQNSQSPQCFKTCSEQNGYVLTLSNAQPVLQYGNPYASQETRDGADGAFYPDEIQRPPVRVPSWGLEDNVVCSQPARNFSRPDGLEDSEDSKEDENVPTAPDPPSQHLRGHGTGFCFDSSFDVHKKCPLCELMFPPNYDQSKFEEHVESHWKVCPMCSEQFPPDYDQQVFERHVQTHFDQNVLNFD
inactive: [1] 0.031 | [2] -0.005 | [3] -0.014 | [4] -0.026 | Nexturastat A -0.014 | vemurafenib -0.003 | [5] 0.011 | [6] -0.055 | givinostat -0.033 | barasertib -0.061

SPG21 (UniProt Q9NZD8)
Chain of UniProt Q9NZD8 (Q9NZD8 whole entry, looked up): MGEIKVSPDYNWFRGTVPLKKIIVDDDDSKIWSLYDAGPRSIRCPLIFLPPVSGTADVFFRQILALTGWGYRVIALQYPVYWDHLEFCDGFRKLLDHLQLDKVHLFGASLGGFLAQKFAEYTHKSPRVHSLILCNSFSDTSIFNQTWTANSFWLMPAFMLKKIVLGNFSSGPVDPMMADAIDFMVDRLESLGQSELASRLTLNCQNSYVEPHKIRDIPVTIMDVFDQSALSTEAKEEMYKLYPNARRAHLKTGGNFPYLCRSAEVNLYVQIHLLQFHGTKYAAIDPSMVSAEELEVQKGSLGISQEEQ
inactive: [1] -0.108 | [2] -0.157 | [3] -0.003 | [4] 0.057 | Nexturastat A 0.016 | vemurafenib 0.044 | [5] -0.044 | [6] 0.057 | givinostat -0.014 | barasertib 0.026

SLC27A2 (UniProt O14975)
inactive: [1] 0.099 | [2] -0.042 | [3] -0.032 | [4] -0.032 | Nexturastat A -0.013 | vemurafenib 0.029 | [5] 0.073 | [6] 0.008 | givinostat -0.004 | barasertib 0

SPCS2 (UniProt Q15005)
Chain of UniProt Q15005 (Q15005 whole entry, looked up): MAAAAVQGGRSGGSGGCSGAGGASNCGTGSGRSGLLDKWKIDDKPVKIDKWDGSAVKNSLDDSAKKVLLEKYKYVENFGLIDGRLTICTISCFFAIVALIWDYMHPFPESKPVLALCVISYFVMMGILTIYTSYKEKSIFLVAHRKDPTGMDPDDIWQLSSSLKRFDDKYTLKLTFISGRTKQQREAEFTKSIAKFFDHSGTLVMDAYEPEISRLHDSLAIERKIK
inactive: [1] 0.011 | [2] 0.004 | [3] 0 | [4] 0.3 | Nexturastat A -0.052 | vemurafenib 0.075 | [5] 0.058 | [6] -0.011 | givinostat -0.009 | barasertib 0.025

SRPRB (UniProt Q9Y5M8)
Chain of UniProt Q9Y5M8 (Q9Y5M8 whole entry, looked up): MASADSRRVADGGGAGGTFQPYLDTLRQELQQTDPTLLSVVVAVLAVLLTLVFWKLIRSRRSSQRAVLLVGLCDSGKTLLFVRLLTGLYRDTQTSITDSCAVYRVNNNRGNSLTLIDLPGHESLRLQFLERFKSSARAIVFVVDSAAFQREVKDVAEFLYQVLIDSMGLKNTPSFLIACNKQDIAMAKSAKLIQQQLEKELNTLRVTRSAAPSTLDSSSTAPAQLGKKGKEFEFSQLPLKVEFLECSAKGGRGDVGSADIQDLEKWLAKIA
inactive: [1] 0.096 | [2] -0.051 | [3] 0.025 | [4] 0.092 | Nexturastat A -0.035 | vemurafenib 0.061 | [5] 0.073 | [6] 0.035 | givinostat -0.127 | barasertib 0.027

SLC7A6 (UniProt Q92536)
inactive: [1] 0.021 | [2] 0.027 | [3] 0.023 | [4] 0.017 | Nexturastat A 0.05 | vemurafenib 0.03 | [5] -0.046 | [6] -0.005 | givinostat 0.012 | barasertib 0.036

SLC6A6 (UniProt P31641)
inactive: [1] 0.017 | [2] 0.014 | [3] 0.011 | [4] 0.028 | Nexturastat A -0.062 | vemurafenib 0.066 | [5] -0.01 | [6] -0.176 | givinostat 0.014 | barasertib -0.018

SRSF4 (UniProt Q08170)
inactive: [1] 0.042 | [2] -0.001 | [3] -0.067 | [4] -0.032 | Nexturastat A 0.074 | vemurafenib -0.027 | [5] 0.017 | [6] 0.224 | givinostat 0.052 | barasertib -0.064

SRRM2 (UniProt Q9UQ35)
inactive: [1] -0.022 | [2] 0.01 | [3] -0.067 | [4] 0.147 | Nexturastat A 0.156 | vemurafenib 0.068 | [5] 0.007 | [6] 0.01 | givinostat 0.082 | barasertib -0.041

TERF2IP (UniProt Q9NYB0)
Chain of UniProt Q9NYB0 (Q9NYB0 whole entry, looked up): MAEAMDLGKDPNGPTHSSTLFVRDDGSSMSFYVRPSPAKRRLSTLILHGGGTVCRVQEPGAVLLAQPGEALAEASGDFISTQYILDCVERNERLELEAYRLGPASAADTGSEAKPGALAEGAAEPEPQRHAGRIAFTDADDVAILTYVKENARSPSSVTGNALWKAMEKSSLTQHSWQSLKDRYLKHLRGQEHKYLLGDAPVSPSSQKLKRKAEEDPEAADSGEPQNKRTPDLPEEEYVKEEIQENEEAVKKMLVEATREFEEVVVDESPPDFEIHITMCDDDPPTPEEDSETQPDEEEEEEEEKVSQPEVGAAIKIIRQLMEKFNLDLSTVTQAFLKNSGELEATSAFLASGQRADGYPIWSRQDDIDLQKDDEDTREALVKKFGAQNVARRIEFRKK
inactive: [1] -0.023 | [2] -0.012 | [3] 0.02 | [4] 0.013 | Nexturastat A 0.057 | vemurafenib 0.184 | [5] 0.001 | [6] -0.017 | givinostat -0.009 | barasertib 0.021

SMAP2 (UniProt Q8WU79)
Chain of UniProt Q8WU79 (Q8WU79 whole entry, looked up): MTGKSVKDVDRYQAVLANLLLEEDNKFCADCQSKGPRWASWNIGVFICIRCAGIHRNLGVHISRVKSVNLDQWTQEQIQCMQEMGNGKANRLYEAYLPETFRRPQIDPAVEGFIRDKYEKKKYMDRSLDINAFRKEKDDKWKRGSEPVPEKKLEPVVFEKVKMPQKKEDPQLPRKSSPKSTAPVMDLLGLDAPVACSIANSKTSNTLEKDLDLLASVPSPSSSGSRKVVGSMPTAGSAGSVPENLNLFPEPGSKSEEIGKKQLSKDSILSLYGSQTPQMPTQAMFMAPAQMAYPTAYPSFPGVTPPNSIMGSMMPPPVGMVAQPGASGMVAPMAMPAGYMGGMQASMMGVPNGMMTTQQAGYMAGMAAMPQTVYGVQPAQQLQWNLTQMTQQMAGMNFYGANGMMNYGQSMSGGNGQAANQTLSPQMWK
inactive: [1] -0.033 | [2] -0.063 | [3] 0.016 | [4] -0.054 | Nexturastat A 0.029 | vemurafenib 0.058 | [5] 0.055 | [6] 0.043 | givinostat 0.04 | barasertib 0.052

SNX12 isoform 1 (UniProt Q9UMY4)
inactive: [1] -0.021 | [2] -0.006 | [3] 0.032 | [4] 0.024 | Nexturastat A -0.082 | vemurafenib 0.054 | [5] 0.059 | [6] 0.008 | givinostat 0.004 | barasertib 0.062

SNX2 (UniProt O60749)
Chain of UniProt O60749 (O60749 whole entry, looked up): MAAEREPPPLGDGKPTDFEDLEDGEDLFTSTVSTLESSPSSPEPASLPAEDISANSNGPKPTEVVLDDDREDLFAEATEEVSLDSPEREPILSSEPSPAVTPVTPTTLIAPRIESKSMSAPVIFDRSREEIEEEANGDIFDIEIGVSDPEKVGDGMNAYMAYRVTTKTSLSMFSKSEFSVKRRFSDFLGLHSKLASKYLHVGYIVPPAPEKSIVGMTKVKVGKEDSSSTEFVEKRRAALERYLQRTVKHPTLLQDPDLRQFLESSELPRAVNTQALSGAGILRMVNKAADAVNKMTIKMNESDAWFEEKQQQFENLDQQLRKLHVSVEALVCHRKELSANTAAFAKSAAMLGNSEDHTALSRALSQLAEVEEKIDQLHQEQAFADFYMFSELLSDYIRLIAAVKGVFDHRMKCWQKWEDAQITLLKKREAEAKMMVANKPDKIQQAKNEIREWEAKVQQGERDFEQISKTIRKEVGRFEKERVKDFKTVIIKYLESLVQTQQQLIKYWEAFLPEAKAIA
inactive: [1] 0.009 | [2] -0.022 | [3] 0.02 | [4] 0.012 | Nexturastat A 0.021 | vemurafenib 0.013 | [5] 0.052 | [6] -0.036 | givinostat 0.073 | barasertib 0.037

SUPT16H (UniProt Q9Y5B9)
Chain of UniProt Q9Y5B9 (Q9Y5B9 whole entry, looked up): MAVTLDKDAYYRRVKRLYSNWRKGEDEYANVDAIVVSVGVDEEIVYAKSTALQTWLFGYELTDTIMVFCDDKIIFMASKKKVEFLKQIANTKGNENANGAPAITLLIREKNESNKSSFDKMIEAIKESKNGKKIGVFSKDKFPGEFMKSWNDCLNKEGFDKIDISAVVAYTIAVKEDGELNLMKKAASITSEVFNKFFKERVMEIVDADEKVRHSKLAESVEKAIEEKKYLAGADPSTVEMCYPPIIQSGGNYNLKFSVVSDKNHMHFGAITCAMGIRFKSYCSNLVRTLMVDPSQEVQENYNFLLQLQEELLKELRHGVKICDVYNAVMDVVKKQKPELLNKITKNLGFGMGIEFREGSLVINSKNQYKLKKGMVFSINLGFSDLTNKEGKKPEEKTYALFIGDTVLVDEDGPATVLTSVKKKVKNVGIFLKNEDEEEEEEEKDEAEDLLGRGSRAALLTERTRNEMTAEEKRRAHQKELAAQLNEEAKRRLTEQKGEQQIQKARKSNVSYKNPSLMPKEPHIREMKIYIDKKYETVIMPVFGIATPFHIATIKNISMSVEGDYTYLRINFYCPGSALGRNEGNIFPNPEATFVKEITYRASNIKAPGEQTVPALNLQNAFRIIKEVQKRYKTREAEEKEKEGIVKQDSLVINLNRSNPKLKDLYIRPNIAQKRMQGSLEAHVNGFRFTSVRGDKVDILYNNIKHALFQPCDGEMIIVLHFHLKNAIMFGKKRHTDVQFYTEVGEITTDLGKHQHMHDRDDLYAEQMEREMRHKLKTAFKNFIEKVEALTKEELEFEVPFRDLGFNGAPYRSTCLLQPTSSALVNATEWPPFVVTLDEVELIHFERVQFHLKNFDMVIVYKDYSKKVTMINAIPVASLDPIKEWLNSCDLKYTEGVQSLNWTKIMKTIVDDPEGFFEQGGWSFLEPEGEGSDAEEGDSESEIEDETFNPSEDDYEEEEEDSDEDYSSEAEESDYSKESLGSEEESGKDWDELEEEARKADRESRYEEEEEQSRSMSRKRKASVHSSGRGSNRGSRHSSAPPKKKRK
inactive: [1] 0.082 | [2] -0.081 | [3] 0.01 | [4] 0.102 | Nexturastat A -0.019 | vemurafenib 0.186 | [5] 0.093 | [6] 0.061 | givinostat 0.223 | barasertib 0.187

SRSF7 (UniProt Q16629)
inactive: [1] 0 | [2] 0.025 | [3] -0.115 | [4] -0.112 | Nexturastat A 0.193 | vemurafenib -0.043 | [5] -0.088 | [6] 0.114 | givinostat 0.059 | barasertib -0.105

SUPT5H (UniProt O00267)
inactive: [1] 0.004 | [2] -0.054 | [3] 0.006 | [4] 0.013 | Nexturastat A -0.067 | vemurafenib 0.008 | [5] 0.068 | [6] -0.028 | givinostat 0.035 | barasertib 0.04
